Reference: ChEMBL document CHEMBL1961873, “Compounds: GSK PKIS; Assays: Nanosyn kinase panel” (2012)

Assays:
[1] = target: RAC-alpha serine/threonine-protein kinase (Homo sapiens) (UniProt P31749); settings: at 0.1 µM
[2] = target: RAC-alpha serine/threonine-protein kinase (Homo sapiens) (UniProt P31749); settings: at 1 µM
[3] = target: RAC-beta serine/threonine-protein kinase (Homo sapiens) (UniProt P31751); settings: at 0.1 µM
[4] = target: RAC-beta serine/threonine-protein kinase (Homo sapiens) (UniProt P31751); settings: at 1 µM
[5] = target: RAC-gamma serine/threonine-protein kinase (Homo sapiens) (UniProt Q9Y243); settings: at 0.1 µM
[6] = target: RAC-gamma serine/threonine-protein kinase (Homo sapiens) (UniProt Q9Y243); settings: at 1 µM
[7] = target: G protein-coupled receptor kinase 6 (Homo sapiens) (UniProt P43250); settings: at 0.1 µM
[8] = target: G protein-coupled receptor kinase 6 (Homo sapiens) (UniProt P43250); settings: at 1 µM
[9] = target: T1, Rhodopsin kinase GRK7 (Homo sapiens) (UniProt Q8WTQ7); settings: at 0.1 µM
T1 sequence (whole entry): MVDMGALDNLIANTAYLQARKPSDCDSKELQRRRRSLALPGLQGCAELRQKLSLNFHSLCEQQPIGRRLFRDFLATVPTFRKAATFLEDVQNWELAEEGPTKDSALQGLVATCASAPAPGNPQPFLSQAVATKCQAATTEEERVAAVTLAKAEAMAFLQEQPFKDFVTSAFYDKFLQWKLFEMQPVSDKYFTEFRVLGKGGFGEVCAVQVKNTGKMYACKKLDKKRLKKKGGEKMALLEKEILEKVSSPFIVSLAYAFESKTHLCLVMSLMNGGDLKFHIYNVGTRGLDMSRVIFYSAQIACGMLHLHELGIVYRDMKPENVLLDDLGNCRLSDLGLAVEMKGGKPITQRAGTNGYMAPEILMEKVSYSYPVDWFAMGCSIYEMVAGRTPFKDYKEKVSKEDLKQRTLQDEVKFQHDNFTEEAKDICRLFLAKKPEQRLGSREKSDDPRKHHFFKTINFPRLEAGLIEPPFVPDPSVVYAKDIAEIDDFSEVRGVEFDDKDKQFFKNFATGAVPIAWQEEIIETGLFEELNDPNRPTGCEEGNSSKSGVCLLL

[10] = target: T1, Rhodopsin kinase GRK7 (Homo sapiens); settings: at 1 µM
[11] = target: Serine/threonine-protein kinase MRCK alpha (Homo sapiens) (UniProt Q5VT25); settings: at 0.1 µM
[12] = target: Serine/threonine-protein kinase MRCK alpha (Homo sapiens) (UniProt Q5VT25); settings: at 1 µM
[13] = target: Serine/threonine-protein kinase MRCK beta (Homo sapiens) (UniProt Q9Y5S2); settings: at 0.1 µM
[14] = target: Serine/threonine-protein kinase MRCK beta (Homo sapiens) (UniProt Q9Y5S2); settings: at 1 µM
[15] = target: Ribosomal protein S6 kinase alpha-5 (Homo sapiens) (UniProt O75582); settings: at 0.1 µM
[16] = target: Ribosomal protein S6 kinase alpha-5 (Homo sapiens) (UniProt O75582); settings: at 1 µM
[17] = target: Ribosomal protein S6 kinase alpha-4 (Homo sapiens) (UniProt O75676); settings: at 0.1 µM
[18] = target: Ribosomal protein S6 kinase alpha-4 (Homo sapiens) (UniProt O75676); settings: at 1 µM
[19] = target: Ribosomal protein S6 kinase beta-1 (Homo sapiens) (UniProt P23443); settings: at 0.1 µM
[20] = target: Ribosomal protein S6 kinase beta-1 (Homo sapiens) (UniProt P23443); settings: at 1 µM

Sequence of G protein-coupled receptor kinase 6 (Homo sapiens) (P43250 whole entry, looked up): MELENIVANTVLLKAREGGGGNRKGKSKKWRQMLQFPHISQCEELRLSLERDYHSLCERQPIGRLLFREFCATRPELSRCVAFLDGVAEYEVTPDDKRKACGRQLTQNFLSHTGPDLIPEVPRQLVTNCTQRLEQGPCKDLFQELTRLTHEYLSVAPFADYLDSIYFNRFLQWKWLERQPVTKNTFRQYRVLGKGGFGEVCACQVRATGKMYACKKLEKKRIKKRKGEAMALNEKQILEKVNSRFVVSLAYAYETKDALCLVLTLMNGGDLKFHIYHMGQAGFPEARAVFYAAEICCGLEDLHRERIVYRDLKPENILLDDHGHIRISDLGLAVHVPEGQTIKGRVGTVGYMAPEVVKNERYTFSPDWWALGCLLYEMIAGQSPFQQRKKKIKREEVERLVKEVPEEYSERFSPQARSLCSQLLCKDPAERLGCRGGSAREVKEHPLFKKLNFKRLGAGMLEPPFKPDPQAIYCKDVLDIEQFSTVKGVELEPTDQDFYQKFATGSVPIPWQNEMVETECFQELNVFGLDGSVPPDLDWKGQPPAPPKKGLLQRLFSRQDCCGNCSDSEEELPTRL
Sequence of Ribosomal protein S6 kinase beta-1 (Homo sapiens) (P23443 whole entry, looked up): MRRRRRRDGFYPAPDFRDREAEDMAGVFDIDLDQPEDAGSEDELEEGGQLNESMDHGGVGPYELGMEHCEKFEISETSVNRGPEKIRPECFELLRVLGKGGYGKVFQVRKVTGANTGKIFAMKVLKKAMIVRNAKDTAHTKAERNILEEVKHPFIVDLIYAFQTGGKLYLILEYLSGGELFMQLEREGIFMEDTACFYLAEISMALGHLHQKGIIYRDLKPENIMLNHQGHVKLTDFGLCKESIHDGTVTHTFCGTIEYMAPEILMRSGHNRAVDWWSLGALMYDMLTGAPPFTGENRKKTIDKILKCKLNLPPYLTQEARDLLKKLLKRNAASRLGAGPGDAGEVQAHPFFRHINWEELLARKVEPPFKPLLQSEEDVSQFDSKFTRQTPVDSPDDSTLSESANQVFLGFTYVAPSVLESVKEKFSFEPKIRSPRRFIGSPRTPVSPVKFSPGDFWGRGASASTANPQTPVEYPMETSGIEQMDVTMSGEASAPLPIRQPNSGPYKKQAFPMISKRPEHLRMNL
Sequence of Ribosomal protein S6 kinase alpha-4 (Homo sapiens) (O75676 whole entry, looked up): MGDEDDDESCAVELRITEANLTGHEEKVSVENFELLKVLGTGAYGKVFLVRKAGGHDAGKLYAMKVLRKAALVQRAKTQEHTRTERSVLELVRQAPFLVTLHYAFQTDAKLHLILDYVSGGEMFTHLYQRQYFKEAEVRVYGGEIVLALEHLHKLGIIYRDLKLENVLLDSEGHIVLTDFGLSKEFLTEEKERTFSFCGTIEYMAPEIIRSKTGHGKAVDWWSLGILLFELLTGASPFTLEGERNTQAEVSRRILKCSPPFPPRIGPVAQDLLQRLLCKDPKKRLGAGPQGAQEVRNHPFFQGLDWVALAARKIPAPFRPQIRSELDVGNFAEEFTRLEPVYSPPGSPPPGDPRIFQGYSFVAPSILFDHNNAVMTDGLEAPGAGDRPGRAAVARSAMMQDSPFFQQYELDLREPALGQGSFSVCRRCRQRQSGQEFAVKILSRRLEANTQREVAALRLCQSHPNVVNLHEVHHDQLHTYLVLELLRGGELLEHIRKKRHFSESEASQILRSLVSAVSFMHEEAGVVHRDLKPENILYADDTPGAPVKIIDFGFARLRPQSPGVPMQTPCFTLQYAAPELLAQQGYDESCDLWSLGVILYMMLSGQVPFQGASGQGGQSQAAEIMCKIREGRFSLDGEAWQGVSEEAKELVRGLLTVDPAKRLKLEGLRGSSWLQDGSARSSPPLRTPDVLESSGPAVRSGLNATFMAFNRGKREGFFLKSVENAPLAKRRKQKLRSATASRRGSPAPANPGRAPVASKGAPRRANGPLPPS
Sequence of Ribosomal protein S6 kinase alpha-5 (Homo sapiens) (O75582 whole entry, looked up): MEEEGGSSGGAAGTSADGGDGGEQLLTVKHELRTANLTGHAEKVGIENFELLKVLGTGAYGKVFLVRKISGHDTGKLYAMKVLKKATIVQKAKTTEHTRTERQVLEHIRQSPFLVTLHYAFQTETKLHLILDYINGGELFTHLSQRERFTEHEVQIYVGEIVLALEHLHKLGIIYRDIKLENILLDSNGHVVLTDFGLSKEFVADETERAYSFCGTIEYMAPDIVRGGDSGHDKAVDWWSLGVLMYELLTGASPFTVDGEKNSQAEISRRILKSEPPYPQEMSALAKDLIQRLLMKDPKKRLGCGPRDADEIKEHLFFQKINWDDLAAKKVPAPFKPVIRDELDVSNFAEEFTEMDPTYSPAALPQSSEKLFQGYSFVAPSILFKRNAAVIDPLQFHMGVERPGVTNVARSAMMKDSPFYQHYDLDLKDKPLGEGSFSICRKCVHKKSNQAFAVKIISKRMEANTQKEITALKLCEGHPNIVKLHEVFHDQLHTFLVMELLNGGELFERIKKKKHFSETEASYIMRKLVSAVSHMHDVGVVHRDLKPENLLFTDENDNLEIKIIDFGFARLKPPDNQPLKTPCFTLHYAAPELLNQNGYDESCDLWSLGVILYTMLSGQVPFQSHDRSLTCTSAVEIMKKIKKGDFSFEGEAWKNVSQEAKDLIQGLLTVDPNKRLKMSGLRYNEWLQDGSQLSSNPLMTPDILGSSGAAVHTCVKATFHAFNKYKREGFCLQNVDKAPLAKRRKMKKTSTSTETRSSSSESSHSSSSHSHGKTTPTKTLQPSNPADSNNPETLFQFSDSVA
Sequence of Serine/threonine-protein kinase MRCK beta (Homo sapiens) (Q9Y5S2 whole entry): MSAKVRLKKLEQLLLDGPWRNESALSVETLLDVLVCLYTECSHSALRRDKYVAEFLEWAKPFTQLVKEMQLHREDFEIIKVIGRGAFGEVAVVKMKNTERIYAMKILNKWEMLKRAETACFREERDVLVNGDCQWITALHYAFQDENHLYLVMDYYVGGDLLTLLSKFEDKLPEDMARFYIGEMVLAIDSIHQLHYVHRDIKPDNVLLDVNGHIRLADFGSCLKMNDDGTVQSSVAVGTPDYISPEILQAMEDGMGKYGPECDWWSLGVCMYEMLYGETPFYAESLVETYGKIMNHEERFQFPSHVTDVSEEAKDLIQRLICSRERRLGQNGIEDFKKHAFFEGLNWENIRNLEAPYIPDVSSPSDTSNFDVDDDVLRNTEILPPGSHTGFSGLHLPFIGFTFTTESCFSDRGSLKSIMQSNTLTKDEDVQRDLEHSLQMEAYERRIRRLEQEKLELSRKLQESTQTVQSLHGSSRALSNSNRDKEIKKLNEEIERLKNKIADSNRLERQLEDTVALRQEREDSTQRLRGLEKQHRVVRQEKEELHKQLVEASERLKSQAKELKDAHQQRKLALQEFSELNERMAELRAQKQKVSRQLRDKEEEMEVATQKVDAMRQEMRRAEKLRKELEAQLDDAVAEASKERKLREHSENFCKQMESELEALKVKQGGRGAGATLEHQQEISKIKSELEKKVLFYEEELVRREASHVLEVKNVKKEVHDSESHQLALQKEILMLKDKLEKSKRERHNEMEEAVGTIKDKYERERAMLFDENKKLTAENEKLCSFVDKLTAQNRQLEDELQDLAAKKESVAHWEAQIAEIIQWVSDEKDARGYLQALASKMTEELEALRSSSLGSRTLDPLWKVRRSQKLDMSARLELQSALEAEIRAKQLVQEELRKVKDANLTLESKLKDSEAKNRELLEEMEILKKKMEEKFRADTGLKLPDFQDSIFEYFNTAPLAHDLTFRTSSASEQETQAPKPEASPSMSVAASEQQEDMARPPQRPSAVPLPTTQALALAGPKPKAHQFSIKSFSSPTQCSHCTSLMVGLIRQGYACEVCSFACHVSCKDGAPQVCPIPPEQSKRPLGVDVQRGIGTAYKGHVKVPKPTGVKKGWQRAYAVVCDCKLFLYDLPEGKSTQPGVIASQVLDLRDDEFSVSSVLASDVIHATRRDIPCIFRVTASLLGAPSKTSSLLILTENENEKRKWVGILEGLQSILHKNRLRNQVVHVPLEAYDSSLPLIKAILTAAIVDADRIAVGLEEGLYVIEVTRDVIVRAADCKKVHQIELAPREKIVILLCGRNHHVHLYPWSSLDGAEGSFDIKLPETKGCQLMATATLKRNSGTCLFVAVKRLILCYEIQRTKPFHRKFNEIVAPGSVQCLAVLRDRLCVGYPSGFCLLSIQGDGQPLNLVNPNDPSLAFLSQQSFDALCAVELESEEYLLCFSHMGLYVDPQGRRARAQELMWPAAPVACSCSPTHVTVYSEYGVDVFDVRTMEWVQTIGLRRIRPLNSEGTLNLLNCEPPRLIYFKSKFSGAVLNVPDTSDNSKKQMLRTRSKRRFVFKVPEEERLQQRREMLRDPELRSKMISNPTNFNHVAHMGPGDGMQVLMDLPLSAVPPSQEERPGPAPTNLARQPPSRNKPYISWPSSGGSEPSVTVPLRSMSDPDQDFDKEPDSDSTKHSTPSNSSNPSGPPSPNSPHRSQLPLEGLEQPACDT
Sequence of RAC-alpha serine/threonine-protein kinase (Homo sapiens) (P31749 whole entry): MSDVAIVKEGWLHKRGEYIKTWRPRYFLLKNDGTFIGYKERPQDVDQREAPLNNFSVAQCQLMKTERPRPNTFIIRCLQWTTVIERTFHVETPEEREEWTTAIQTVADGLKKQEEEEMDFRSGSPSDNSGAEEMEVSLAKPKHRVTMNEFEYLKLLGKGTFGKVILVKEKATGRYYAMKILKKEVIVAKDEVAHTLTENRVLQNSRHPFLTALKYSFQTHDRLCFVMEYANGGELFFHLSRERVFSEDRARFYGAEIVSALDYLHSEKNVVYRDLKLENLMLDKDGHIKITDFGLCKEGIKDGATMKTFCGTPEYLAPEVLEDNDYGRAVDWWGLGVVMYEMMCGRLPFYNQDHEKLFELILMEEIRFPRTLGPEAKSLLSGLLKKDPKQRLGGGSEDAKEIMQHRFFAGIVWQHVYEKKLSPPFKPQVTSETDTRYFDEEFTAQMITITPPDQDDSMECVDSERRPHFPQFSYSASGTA

| SMILES | inhibition [1] [%] | inhibition [2] [%] | inhibition [3] [%] | inhibition [4] [%] | inhibition [5] [%] | inhibition [6] [%] | inhibition [7] [%] | inhibition [8] [%] | inhibition [9] [%] | inhibition [10] [%] | inhibition [11] [%] | inhibition [12] [%] | inhibition [13] [%] | inhibition [14] [%] | inhibition [15] [%] | inhibition [16] [%] | inhibition [17] [%] | inhibition [18] [%] | inhibition [19] [%] | inhibition [20] [%] |
| --- | --- | --- | --- | --- | --- | --- | --- | --- | --- | --- | --- | --- | --- | --- | --- | --- | --- | --- | --- | --- |
| COc1cc(Nc2nccc(-c3cnn4ncccc34)n2)cc(OC)c1 | 0.23 | 0.24 | 0.16 | 0.1 | 0.27 | 1.18 | 0.91 | -0.01 | 6.32 | 9.43 | 0.39 | 3.14 | 1.06 | 3.3 | 1.61 | 7.26 | 2.85 | 15.7 | 1.87 | 6.59 |
| CN(C)C(=O)O[C@@H]1CN[C@@H](C#Cc2cc3ncnc(Nc4ccc(OCc5cccc(F)c5)c(Cl)c4)c3s2)C1 | -0.54 | -0.11 | 0 | -1.02 | -0.71 | 0.16 | 0.14 | -1.42 | -2.8 | 11.4 | 0.14 | 1.14 | -0.75 | 0.85 | 0.39 | 2.9 | -1.34 | 2.41 | 0.37 | 1.14 |
| FC(F)(F)c1ccc(-c2nn3ncccc3c2-c2ccnc(Nc3ccc4c(c3)OCCO4)n2)cc1 | 0.91 | 0.98 | 0.17 | 0.25 | -0.63 | -0.79 | 1.14 | 12.6 | 4.88 | 11.6 | 7.63 | 5.17 | 6.18 | 4.64 | 3.36 | 4.3 | 5.05 | 6.41 | 1.5 | 2.06 |
| C[C@@H](Oc1cc(-n2cnc3ccc(OCC4CCN(C)CC4)cc32)sc1C(N)=O)c1ccccc1C(F)(F)F | -0.94 | -1.34 | -1.9 | -0.71 | -1.91 | 1.79 | -1.55 | -1.03 | 2.15 | -2.25 | 0.6 | 5.18 | 0.07 | 0.75 | -2.08 | -0.6 | 0 | 2.52 | 0.24 | 5.55 |
| CCn1c(-c2nonc2N)nc2c(C#CC(C)(C)O)nc(OCCNC)cc21 | 20.8 | 67.4 | 33.1 | 75.3 | 23.1 | 68.2 | 4.94 | 3.62 | 9.11 | 2.53 | 1.79 | 6.63 | -0.48 | 2.36 | 1.77 | 2.97 | 3.16 | 9.93 | 3.31 | 10.1 |
| O=S(=O)(CCOCc1ccc(-c2ccc3ncnc(Nc4ccc(OCc5cccc(F)c5)c(Cl)c4)c3c2)o1)c1ccccc1 | -0.1 | -0.35 | 0.2 | 1.21 | -0.84 | 3.06 | 0.84 | 0.78 | 7.97 | 4.68 | 0.06 | -0.21 | 0.42 | 1.18 | 0.65 | 0.85 | -0.78 | 0.33 | -1.35 | -0.16 |
| CN(C)C(=O)O[C@H]1CN[C@H](C#Cc2cc3ncnc(Nc4ccc(OCc5cccc(F)c5)c(Cl)c4)c3s2)C1 | 0.44 | 1.13 | 1.82 | 1.59 | 1.22 | -1.3 | 3.73 | 0.78 | 2.97 | 8.33 | -0.3 | -0.73 | 0.58 | 2.77 | 2.4 | 4.95 | 0.06 | 4.03 | 0.89 | 2.08 |
| N#Cc1c(NC(=O)c2ccccc2F)sc2c1CCCC2 | -0.97 | -1.21 | -1.71 | -1.01 | -1.05 | -0.44 | 1.29 | 2.2 | 2.28 | -1.97 | 1.07 | -1.26 | 0.23 | -0.14 | -2.83 | -2.33 | -1.11 | -0.35 | -0.91 | -0.98 |
| COc1cccc(-n2ncc3c(N/N=C/c4ccc(C)cc4)ncnc32)c1 | 1.26 | 0.76 | 1.76 | 1.75 | 0.43 | 1.94 | 4.73 | 5.93 | 11.7 | 7.9 | 4.17 | 5.98 | 1.06 | 1.73 | -3.87 | -2.7 | 3.45 | 5.55 | 2.62 | 3.95 |
| Nc1nccc(-c2c(-c3ccc(F)cc3)nn3cc(C(F)(F)F)ccc23)n1 | 0.02 | -0.66 | -0.52 | 0.01 | 0.2 | -5.93 | -1.46 | -0.24 | 3.74 | 4.14 | -3.46 | -4.53 | -0.89 | -2.82 | -0.99 | -2.88 | 1.24 | -1.94 | -0.77 | -3 |
| NC(=O)c1cccc(Nc2nccc(Nc3cccc(F)c3)n2)c1 | 0.22 | -0.29 | 0.22 | 0.58 | 0.47 | 3.46 | 2.83 | 0.77 | 4.02 | 2.39 | 1.84 | 0.87 | 0.04 | 1.43 | 1.48 | 0.2 | 0.68 | 1.21 | 0.38 | 1.99 |
| CN(C)c1cc2c(Nc3ccc4c(cnn4Cc4ccccc4)c3)ncnc2cn1 | 0.51 | 0.62 | 2.07 | 1.16 | 0.46 | 1.23 | 3.25 | 3.36 | 2.54 | 3.15 | -0.16 | 0.83 | 1.04 | 1.67 | 3.83 | 6.2 | 2.42 | 6.24 | 2.01 | 3.88 |
| O=C(Nc1ccc(Oc2ccc3[nH]c(NC(=O)c4ccco4)nc3c2)cc1)Nc1cc(C(F)(F)F)ccc1F | -3.62 | -0.4 | -3.05 | -2.64 | -3.47 | -4.94 | 0.72 | -4.1 | -0.48 | -4.51 | -0.11 | -0.59 | 1.48 | 2.67 | -0.96 | 1.79 | 1.72 | 5.67 | 14.2 | 58.4 |
